# Bioassay records (PubChem)
# An excerpt weighted towards active compounds, which were near 6.8% of everything screened.
# MK inhibit – S. pneumoniae MK inhibitors, primary screen, biochemical, PK/LDH-coupled NADH absorbance | mevalonate kinase [Streptococcus pneumoniae D39] | 0.48% of 65,000 active | inhibition, % at 10 µM | purified MK, PK/LDH-coupled NADH absorbance 340 nm;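 active = ranked among the strongest by inhibition in the single 10 µM screen, a fixed top-ranked set picked for dose follow-up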
# DPM-DC inhibit – S. pneumoniae DPM-DC inhibitors, primary screen, biochemical, PK/LDH-coupled NADH fluorescence. diphosphomevalonate decarboxylase (Streptococcus pneumoniae D39). purified DPM-DC. calls only at 10 µM. 0.49% of 65,000 active. AID 556, 2006;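 active = the 320 compounds with the highest percent inhibition in the single-dose primary screen, excluding strongly autofluorescent ones, cut at about 32% in these data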;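 note: kinetic rate of NADH fluorescence loss reporting ADP formed by the decarboxylase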
# Abs 340nm – compound light absorbance at 340 nm, profiling panel, artefact control, biochemical, MLSMR library, data from PS, PMK, MK assays; compound absorbance at 340 nm, fold over control; fold change at 10 µM; 65,000 tested, under 10 active; AID 708, 2007;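 active = at 10 µM dose, initial 340 nm absorbance at least 2 fold that of control wells; inactive = change under 2 fold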;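 note: initial absorbance extrapolated from kinetic A340 decline of NADH oxidation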
# NADH coupling – inhibitors of PK/LDH coupling enzymes, profiling panel, artefact control, biochemical, MLSMR library; coupled PK/LDH NADH assays, four targets; IC50, µM (series often up to 10 µM), inactives show top-dose inhibition; 0.02% of 65,000 active;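 active = single-dose screening hits from any of four coupled enzyme assays that gave an IC50 when retested across doses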;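 note: the DPM-DC format reads NADH fluorescence rather than 340 nm absorbance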
# Fluor 339 460 – intrinsic fluorescence of library compounds, ex339/em460 – biochemical, MLSMR library, data from DPM-DC assay, artefact control, profiling panel; compound autofluorescence, ex339/em460 nm, NADH buffer; active compounds read high; 1 = no-compound wells, NADH background; fluorescence fold increase at 10 µM; 5.5% of 65,000 active; AID 709, 2007;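 active = at 10 µM, mean starting fluorescence two-fold or more over control wells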;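 note: signal is the first read of a kinetic run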
# PMK inhibit – S. pneumoniae PMK inhibitors, primary screen, biochemical, mevalonate pathway, pilot trial included; inhibition, % at 10 µM; AID 539, 2006; 0.49% of 65,000 active; purified PMK, PK/LDH-coupled NADH absorbance 340 nm;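 active = top-ranked compounds by inhibition in the single 10 µM screen, taking a fixed number of the strongest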;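 note: 0% = full reaction with DMSO carrier and 100% = background rate without enzyme reaction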
# Active calls of the source: *; i = inactive; . = no result shown; + = active, no number.
SMILES,MK inhibit,DPM-DC inhibit,Abs 340nm,NADH coupling,Fluor 339 460,PMK inhibit
COc1ccc2c(c1)c1ncn(Cc3ccco3)c(=O)c1n2C,7,.,1,8%,3.7*,9
COc1ccccc1N1C(=O)c2ccccc2NC1c1ccncc1 (centres undefined),12,.,1,3%,2.1*,0
COCC(=O)N(Cc1cc2ccc(C)cc2[nH]c1=O)c1ccc(OC)cc1,5,i,1,3%,1.2,4
CCc1nc2sc(C)c(C)c2c(=O)n1CCO,4,i,1,1%,1.1,3
COc1ccc(S(=O)(=O)N2CCC(C(=O)NCc3ccccn3)CC2)cc1C,3,i,1,1%,1.1,1
CCOC(=O)c1c(NC(=O)c2ccco2)sc2c1CCCC2,7,.,1.1,9%,2.1*,10
Cc1cccc(Nc2ccccc2C(=O)O)c1C,4,i,1,3%,0.96,4
O=C(NCC1CCCO1)c1ccccn1 (centres undefined),6,i,1,6%,1.2,12
CCCCc1nc(N2CCOCC2)c(C#N)c2c1COC(C)(C)C2,3,.,1,6%,2.3*,9
c1ccc(OCc2nc(-c3ccccc3)no2)cc1,2,i,1,1%,1.1,1
CCCc1cc(=O)oc2cc(C)c(CN3CCCC3)c(O)c12,6,i,1.1,2%,1.2,1
COc1nc(C)ccc1-c1noc(-c2ccco2)n1,8,i,1,8%,1.1,7
COC(=O)c1ccc(OC(=O)c2ccco2)cc1,7,i,1,3%,1.2,1
COc1ccc(-n2c(Cn3c(=O)sc4ccccc43)nnc2SCC(=O)N2CCCC2)cc1,5,i,1,3%,1.1,5
Cc1ccc2nc3c(cc(C(=O)NCC4CCCO4)c(=N)n3CCCOC(C)C)c(=O)n2c1 (centres undefined),19,.,1.1,15%,3.7*,10
O=C(Nc1nc(NC(=O)c2ccco2)n(-c2ccccc2)n1)c1ccccc1,0,.,1.1,1%,2.4*,1
C[C@@H](NC(=O)c1coc(=O)c(Br)c1)c1ccccc1,5,i,1.2,2%,1.1,1
O=C(c1ccc(CS(=O)(=O)c2ccccc2)o1)N1CCN(c2ncccn2)CC1,2,i,1,3%,1.1,2
COc1ccccc1C1(O)CC2CCC(C1)N2S(=O)(=O)c1ccc(C(C)=O)cc1 (centres undefined),2,i,0.97,7%,1.1,19
COC(=O)c1[nH]c2ccc(C)cc2c1NC(=O)CN1CCN(Cc2ccccc2)CC1,12,i,1.1,12%,2.9*,0
CCS(=O)(=O)N1CCC(C(=O)NCCc2ccccc2)CC1,0,i,1,8%,1.1,25*
CCOC(=O)CC(=O)CSc1nc(N)c(C#N)c(-c2ccc(F)cc2)c1C#N,4,i,1.1,9%,1.1,13
c1ccc2c(c1)NC1(CCCCC1)n1c-2nc2ccccc21,11,.,1.1,6%,3.7*,0
Cc1cccn2c(N)c(-c3ccccc3)nc12,0,.,1.1,6%,2.1*,12
Oc1cnc2ccccc2c1CN1CCOCC1,0,i,1,4%,1.9,0
CC1(C)CC(=O)c2c(nc3ccccc3c2N)C1,0,i,1.1,4%,2.8*,0
Cc1[nH]nc2c1-c1nc3ccccc3nc1C(C)(C)C2,9,.,1.1,10%,3.9*,10
